Assay outcomes as filed in PubChem.
The list is not random: actives were taken first. Their share in the collection is about 1.1%.
PI4K2A inh: inhibitors of human PI4K2A; Q9BTU6; purified PI4K2A, ADP-Glo luminescence, 1 h; stronger effect = lower value; activity change, negative = inhibition, % at 76.9 µM; hit rate 0.13% among 420,000; in the data active = activity change below about -50%; inconclusive = mostly about -30% to -49%;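 note: -100% = wells without enzyme as full effect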
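PI4K2A activity was measured by ADP-Glo luminescence: enzyme (4 ug/mL stock) and phosphatidylinositol (1.2 mM stock) in Tris pH 7.5/MgCl2/EGTA/Triton X-100 buffer were reacted with ATP (300 microM stock) for one hour at ambient temperature.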
rTrxR1 inhibitor: blocks rat thioredoxin reductase 1 | Potency, µM (highest dose often 114 µM), without a hit: at the highest dose activity change, negative = inhibition, actives largely listed as inhibitors | hit rate 1% among 390,000 | AID 588453 | recombinant rTrxR1, NADPH fluorescence consumption, selenite substrate; note: potency is the fitted concentration of half-maximal effect; nearly all actives have a fitted effect of over 65% in size
Target sequence (O89049 whole entry, looked up): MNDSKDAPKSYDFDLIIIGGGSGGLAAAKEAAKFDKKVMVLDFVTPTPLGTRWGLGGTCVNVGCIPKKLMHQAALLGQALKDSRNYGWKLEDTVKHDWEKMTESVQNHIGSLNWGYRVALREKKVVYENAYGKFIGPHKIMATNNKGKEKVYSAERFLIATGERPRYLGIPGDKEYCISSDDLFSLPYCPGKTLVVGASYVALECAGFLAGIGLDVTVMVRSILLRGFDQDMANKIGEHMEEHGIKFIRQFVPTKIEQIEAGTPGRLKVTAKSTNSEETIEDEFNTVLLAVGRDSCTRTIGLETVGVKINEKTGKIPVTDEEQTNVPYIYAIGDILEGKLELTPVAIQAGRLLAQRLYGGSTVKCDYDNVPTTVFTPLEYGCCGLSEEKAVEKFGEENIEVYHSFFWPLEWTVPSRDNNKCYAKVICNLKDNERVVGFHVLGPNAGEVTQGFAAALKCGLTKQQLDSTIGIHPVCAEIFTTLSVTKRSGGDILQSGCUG
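Rat TrxR1 (90 nM in the dispensed reagent) was pre-reduced with 400 uM NADPH for 5 min at room temperature, then incubated with compound for 15 min. After 400 uM selenite was added, NADPH fluorescence (Ex 340/Em 450 nm) was followed for 8 min.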
GALK inh: inhibitors of human galactokinase; hit rate 0.007% among 270,000; Potency, µM (series often up to 57.5 µM), without a hit: at the highest dose activity change, negative = inhibition, usual class: inhibitors; Purified GALK, Kinase-Glo residual ATP luminescence; AID 1868; note: potency is the fitted concentration of half-maximal effect
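5 nM enzyme, 35 uM ATP, 100 uM galactose, 20 mM HEPES pH8.0, 5 mM MgCl2; 1 h RT; residual ATP by Kinase-Glo Plus luminescence, qHTS format.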
TrxR1 substrate: is turned over as a substrate by rat TrxR1; O89049; hit rate 0.01% among 390,000; Potency, µM (titrated, usually from 114 µM), for inactives: at the top dose activity change, negative = substrate turnover; purified TrxR1 substrate turnover, NADPH consumption readout; note: potency is the fitted concentration of half-maximal effect; nearly all actives have a fitted effect of over 50% in size
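Rat TrxR1, dispensed at 90 nM, was prereduced with 400 uM NADPH (final) for 5 min at ~22 deg C, then incubated with compound 15 min before 400 uM selenite. A first-read NADPH fluorescence drop versus no-compound background flagged substrates.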
* marks the source's active call; other numbers are inactive results; ? = inconclusive; . = not tested or not shown; + = active, no number; [ ] = remark or other dose. Unless noted, calls come from the whole dose curve; as a rule, active = well fitted curve in the direction sought with a large enough effect; inconclusive = small, poorly fitted or top-dose-only effect, or another doubt; inactive = no such curve, though single readings can be large; an effect the other way counts as inactive or inconclusive. Unless noted, % is set by controls: 0 for no effect and ±100 for the full control effect.

SMILES	PI4K2A inh	rTrxR1 inhibitor	GALK inh	TrxR1 substrate
COc1ccc(C(=O)CSc2nnc(-c3cnccn3)n2Cc2ccco2)cc1	-11.4	?	1.4%	15.3%
Cc1cc(C)cc(N2C(=O)CSC23C(=O)N(CC(=O)NC2CCCCC2)c2ccccc23)c1 (stereo not given)	-1.5	6.0%	.	-15.0%
COc1ccc2c(c1)CC/C(=C\Nc1ccc3c(c1)OCO3)C2=O	-3.4	-31.9%	-1.1%	-1.1%
COc1ccc(CC(=O)OCn2nnc3ccccc3c2=O)cc1	-56.7*	21.2%[57.1 µM]	-0.4%	-4.2%[57.1 µM]
Cc1cc(C)c(-c2n[nH]c3c2C(c2ccccc2F)N(Cc2ccco2)C3=O)c(O)c1 (stereo not given)	-2.3	-1.2%	.	-1.1%
CC(C)COc1ccc(C(=O)OCCN2CCCCC2)cc1	-12.6	0.7%	-1.3%	-0.2%
C=Nc1ccc(/C=C/c2ccnc3ccccc23)cc1	.	8.5%	.	-1.9%
Cn1ccc(=S)c2ccccc21	-8.7	22.4µM*	0.0%	-3.9%
Cc1nc(NC(=O)COC(=O)/C=C/c2ccco2)c(Cl)cc1Cl	-7.8	39.8µM*	.	4.3%
CCOC(=O)c1nnn(-c2ccc([N+](=O)[O-])cc2[N+](=O)[O-])c1C	12.0	22.6%	1.4%	-0.5%
O=C(O)CCc1ccc(-c2ccc(Cl)cc2)o1	-2.4	17.8µM*	-1.4%	7.0%
Oc1ccc(Nc2ccccc2F)c2cccnc12	-51.9*	.	.	.
Cc1ccc(S(=O)(=O)Nc2ccc3c(c2)c(C(=O)OC(C)C)c(C)n3S(=O)(=O)c2ccc(C)cc2)cc1	5.2	-2.3%	.	-3.2%
Cc1ccc(CNC(=O)[C@H](C)[C@H]2C[C@]2(C)[C@H](NC(=O)OCc2ccccc2)c2ccccc2)o1	0.5	56.2µM*	.	-2.4%
O=C(C1CCCO1)N1CCN(Cc2c(O)ccc3ccccc23)CC1 (stereo not given)	8.5	7.08µM*	-3.1%	9.4%
CC(=O)c1cccc(NC(=O)COC(=O)c2ccccc2OCc2cccc(Br)c2)c1	.	11.6%	.	9.8%
O=C(NCC(O)CO)c1c(I)c(C(=O)NCC(O)CO)c(I)c(N(CCO)C(=O)CO)c1I (stereo not given)	-5.3	.	.	.
COc1ccc(C)cc1S(=O)(=O)NCC(c1cccs1)S(=O)(=O)c1ccc(C)cc1 (stereo not given)	6.7	10.2%[57.1 µM]	.	-2.0%[57.1 µM]
O=C(NC(=S)Nc1ccc(N2CCOCC2)cc1)c1ccccc1	1.2	?	5.2%	2.1%[57.1 µM]
CC1=NN(c2ccccc2)C(=O)C1=Cc1ccccc1	-56.6*	.	.	.
O=c1c(O)c(-c2ccc(O)cc2O)oc2cc(O)cc(O)c12	-67.0*	7.08µM*	.	8.9%[57.1 µM]
COc1cc(/C=C/C(=O)OCC(=O)NCc2ccco2)ccc1O	6.2	50.1µM*	.	-2.3%
CCOC(=O)C1=C(Cc2ccc(F)cc2)C(=O)c2ccccc2C1=O	-1.9	6.31µM*	-0.1%	-21.9%
CN(C)c1ccc(Cc2cc3c(O)ccc(O)c3cc(Cc3ccc(N(C)C)cc3)c2=O)cc1	-56.4*	11.2µM*	.	-13.4%
Cn1cc(/C=C/c2ccnc3ccccc23)c2ccccc21	.	-20.5%	.	-6.7%
SMILES	PI4K2A inh	rTrxR1 inhibitor	GALK inh	TrxR1 substrate
N#Cc1cc([N+](=O)[O-])c(-n2nnc3ccccc32)c([N+](=O)[O-])c1	4.0	15.8µM*	-2.4%	-1.5%
C#CC(=O)CC1(CN(Cc2ccccc2)C(=O)OC(C)(C)C)CCCCC1	15.7	2µM*	.	-4.6%
CCCSc1cc(NCCOC(C)=O)c([N+](=O)[O-])c2nonc12	-1.6	-5.8%	0.1%	-9.8%
COC(=O)COc1ccc(C2Nc3c(Cl)ccc(C(=O)O)c3C3C=CCC32)cc1 (stereo not given)	-9.6	12.6µM*	-3.1%	10.7%
Cc1ccc(S(=O)(=O)c2cc(O)ccc2O)cc1C	-1.6	?	-1.4%	-1.4%
O=C(N/N=C/c1ccco1)c1cccc(N2Cc3ccccc3C2)c1	-28.8	50.1µM*	7.6%	2.5%
CC(C)N1CCc2c(sc(NC(=O)CCS(=O)(=O)c3ccccc3)c2C#N)C1	2.4	10µM*	4.8%	-7.0%
O=C(CSc1ccc(-c2nc3ccccc3[nH]2)cn1)N1CCN(C(=O)c2ccco2)CC1	-8.9	1.41µM*	3.2%	36.7%
COCCCNC(=O)Cn1c(=O)n(Cc2ccc(C(=O)NCc3ccc(C)cc3)cc2)c(=O)c2ccccc21	-2.4	18.4%	.	0.4%
CCOc1ccc(C(=O)Cn2c(=O)n3nc(CCn4nc(C)cc4C)nc3c3cc(OC)c(OC)cc32)cc1	-2.5	1.9%[57.1 µM]	.	-8.3%[57.1 µM]
Cc1ccccc1N1C(=O)Cc2ccccc2C1=O	-1.1	?	0.3%	5.0%
CC(C)(C)c1nc(S(=O)(=O)c2ccc(Cl)cc2)c(N2CCOCC2)o1	-4.3	?	-0.6%	1.8%[57.1 µM]
CCCCC/C=C\C/C=C\CCCCCCCC(=O)NC(C)c1ccccc1 (stereo not given)	-0.2	.	.	.
c1ccc2sc(-c3csc4c3CCNC4)nc2c1	-3.7	.	.	.
CC1=C(C(=O)NCc2ccccc2C)C2(CCCCCC2)OC1=O	-6.3	8.6%	.	-0.3%
COc1ccc(C(=O)N/N=C/c2sc(=O)n(Cc3cccc(C(=O)O)c3)c2Cl)cc1	-2.4	79.4µM*	.	-16.2%
COc1ccc(-c2nc(S(=O)(=O)c3ccc(Cl)cc3)c(NCc3ccccc3)o2)cc1	-0.7	60.4%	.	36.6%
Cc1ccc2nc(N(CCCN(C)C)C(=O)c3sc4ccccc4c3Cl)sc2c1	3.0	50.1µM*	-0.5%	-7.2%
Cc1ccc(Cn2c(C)c3cnn(CC(=O)NCCc4ccc(Cl)cc4)c(=O)c3c2C)cc1	-1.7	?	.	-7.7%
CS(=O)(=O)c1ncc(Cl)c(C(=O)Nc2ccc(N3CCOCC3)cc2)n1	-0.5	10µM*	4.4%	4.2%
COC(=O)c1cc(S(N)(=O)=O)ccc1OC	2.6	.	.	.
O=C(CN1CCN(Cc2ccccc2)CC1)N1CCCc2c1c(=O)oc1ccc(O)cc21	5.2	-10.4%	1.5%	-14.5%
O=C(NCCCN1CCOCC1)c1cc(-c2cccs2)on1	-1.0	15.8µM*	-0.5%	-4.3%[57.1 µM]
COc1ccc(N2C(=O)CC(Sc3n[nH]c(-c4ccccc4)n3)C2=O)cc1 (stereo not given)	-2.3	2µM*	5.4%	4.9%[57.1 µM]
Nc1nc(Sc2c([N+](=O)[O-])cc(C(F)(F)F)cc2[N+](=O)[O-])n[nH]1	17.7	15.8µM*	0.9%	7.0%[57.1 µM]
SMILES	PI4K2A inh	rTrxR1 inhibitor	GALK inh	TrxR1 substrate
O=C(O)CCc1ccc(-c2ccc(Br)cc2)o1	-7.7	22.4µM*	-0.7%	4.2%
O=C1ON=C(c2ccc(Cl)cc2)/C1=C/c1ccc(O)cc1	-10.1	3.16µM*	-11.4%	2.2%[57.1 µM]
OC[C@H]1O[C@H](OC[C@H]2OC(O)[C@H](O)[C@@H](O)[C@@H]2O)[C@H](O)[C@@H](O)[C@@H]1O (stereo not given in full)	-1.5	18.0%	.	3.5%
O=C(O)c1cccc(Cn2c(Cl)c(/C=N/Nc3ccccc3)sc2=O)c1	-1.4	8.91µM*	0.5%	-8.5%
O=C(NC(=S)Nc1nc(-c2cccc([N+](=O)[O-])c2)cs1)c1ccccc1Cl	-0.7	13.2%[57.1 µM]	-1.2%	2.1%[57.1 µM]
CCOc1cc(/C=N/O)cc(Br)c1OCC	-1.6	13.2%	-1.6%	5.6%
CCCCCCCC(=O)[O-].CCCCCCCC(=O)[O-].[Zn+2]	-10.0	.	.	.
CCCC(=O)OCCNc1cc(Sc2nccn2C)c2nonc2c1[N+](=O)[O-]	7.2	0.562µM*	0.5%	1.3%
